# Measurements from the supplement of paper PMC3334620.
# Over roughly 33,000 sequences, “E-score (-0.5 to 0.5)” has its median near -0.056; the highest 2% begin near 0.38. This excerpt belongs to a sample that is enriched for the highest values.
# Molecular target: Stb4 (UniProt P50104)
# Test: PBM E-score (8-mer binding enrichment) (E-score (-0.5 to 0.5)); higher = stronger / more preferred TF binding
# Settings: protein concentration: 200 nM; construct: GST-DNA-binding domain
# Method: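 Universal 'all 10-mer' protein binding microarrays (Agilent AMADID 015681) probed with GST-tagged S. cerevisiae TFs (full-length or DBD) made by in vitro transcription/translation (PURExpress), about 100-200 nM. Bound TF was detected with fluorescent anti-GST. Each ungapped 8-mer (which stands for itself and its reverse complement) is scored by the PBM enrichment score (E-score), a modified Wilcoxon-Mann-Whitney statistic from -0.5 to +0.5, computed with the Universal PBM Analysis Suite. Scale: above 0.35 generally sequence-specific binding.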
# Chain of UniProt P50104 (P50104 whole entry): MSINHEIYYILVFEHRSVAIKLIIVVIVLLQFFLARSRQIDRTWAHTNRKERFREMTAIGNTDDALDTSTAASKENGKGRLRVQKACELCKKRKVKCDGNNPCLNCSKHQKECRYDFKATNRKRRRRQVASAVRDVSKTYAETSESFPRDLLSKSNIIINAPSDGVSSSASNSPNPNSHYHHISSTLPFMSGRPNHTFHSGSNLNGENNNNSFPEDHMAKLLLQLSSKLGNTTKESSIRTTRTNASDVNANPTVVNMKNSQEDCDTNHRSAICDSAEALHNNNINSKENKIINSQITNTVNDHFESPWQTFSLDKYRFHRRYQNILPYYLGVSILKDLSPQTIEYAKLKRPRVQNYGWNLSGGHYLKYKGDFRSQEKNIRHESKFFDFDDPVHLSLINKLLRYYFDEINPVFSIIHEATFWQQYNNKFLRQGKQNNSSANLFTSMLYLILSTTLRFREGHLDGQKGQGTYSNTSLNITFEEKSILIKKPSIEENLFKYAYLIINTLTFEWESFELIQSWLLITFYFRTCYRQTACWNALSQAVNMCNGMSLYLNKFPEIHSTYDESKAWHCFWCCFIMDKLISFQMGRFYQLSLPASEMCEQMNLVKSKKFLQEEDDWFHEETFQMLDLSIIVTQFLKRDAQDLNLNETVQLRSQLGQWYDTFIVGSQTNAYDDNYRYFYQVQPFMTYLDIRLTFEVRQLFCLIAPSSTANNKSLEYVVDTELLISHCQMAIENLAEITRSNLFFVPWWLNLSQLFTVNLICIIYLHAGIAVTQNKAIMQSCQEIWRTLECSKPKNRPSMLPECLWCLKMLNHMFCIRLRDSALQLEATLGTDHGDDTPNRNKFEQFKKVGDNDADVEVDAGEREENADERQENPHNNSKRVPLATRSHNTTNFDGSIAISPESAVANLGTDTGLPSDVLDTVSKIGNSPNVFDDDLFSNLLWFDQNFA
row,Sequence,PBM E-score
1,AACAACTT,-0.165
2,TCTAGCAA,-0.0809
3,CCGGAAGG,0.392
4,AACGGGTC,0.156
5,GCTTTCAA,-0.0547
6,CCTGGCGA,-0.204
7,ATCCTAGG,-0.0251
8,TCCGTTAA,0.259
9,GATTCCCA,-0.109
10,AGTGTGAT,-0.0318
11,CTGCCTAA,-0.169
12,AACATCGT,-0.0992
13,CGCGAGCG,-0.016
14,TATGACGA,-0.111
15,ATGCGAAT,0.0493
16,GTCGCAGA,-0.195
17,ACTATCCT,-0.0638
18,CCGCGATC,0.142
19,CCCTCGCA,-0.0413
20,AGTCACAA,-0.173
21,CGATCCGC,0.325
22,CGGATAAC,0.452
23,CCCGAAAA,0.428
24,AATCCGAA,0.42

row,Sequence,PBM E-score
1,CTACCCGC,0.273
2,ACTGTCTG,-0.0825
3,CTTCGAAA,-0.2
4,GTGGTGAA,0.0732
5,TAGCGACA,-0.154
6,GTGGGAAC,-0.102
7,GCGGATGA,0.304
8,TAGAGATA,-0.0379
9,CCGCTACA,0.109
10,AGTCGGAG,0.226
11,GGTTCGGA,0.442
12,TGGAACAA,-0.2
13,CCCGAATC,0.397
14,GGCATGCC,0.156
15,GCCGAAGC,0.385
16,ATTCCCGG,0.372
17,AAGGACTC,0.127
18,ACTCGAGG,-0.152
19,ACCCGACG,0.425
20,CGATCAAA,0.0532
21,TGATTGCA,-0.0923
22,AGTGCACC,0.0754
23,GACCCGCC,0.0652
24,CACTCGGC,0.402

row,Sequence,PBM E-score
1,CCACTGCA,-0.135
2,ACGGGTAA,0.328
3,AACCGATG,0.222
4,CACGGAGA,0.14
5,ACTCGGGG,0.286
6,GTCCTGAA,-0.197
7,CCTCGGAA,0.484
8,TCCGAAGA,0.458
9,ACATTGAT,0.0749
10,ACTCGGTA,0.322
11,CCCCGATA,0.145
12,AGATCGGA,0.438
13,CAATCCGG,0.244
14,AGGAAGCA,-0.109
15,ACCGGAGC,0.244
16,CGATCGCC,0.0955
17,CGCCCGGA,0.328
18,GTAACCCA,-0.0452
19,GCCGAGCC,0.463
20,CCTCTGGC,0.0427
21,CCAGTAAA,-0.0636
22,GTCCGACA,0.213
23,ATCTCGAG,-0.0973
24,ATTACGCA,0.00056

row,Sequence,PBM E-score
1,AGGCTCGG,0.432
2,CCCGAAGC,0.371
3,CAACATCC,0.213
4,CTCAGATA,-0.00864
5,GGTCCGAA,0.416
6,GCAGCCTA,-0.153
7,CGAGAAGA,0.0362
8,TCGGATCA,0.46
9,AACCCGGA,0.375
10,CGGACCTC,0.124
11,TCATCCGA,0.473
12,ACCGGAAA,0.384
13,CGTCGGAA,0.452
14,CCTATTGC,-0.0913
15,AATTCCGG,0.358
16,ATCTCCGA,0.396
17,TAGCCGGA,0.384
18,GACTCAGC,-0.191
19,AGTTAGGA,-0.167
20,ACTCATTG,-0.0916
21,ACCCGGAG,0.373
22,ATGGCAGC,-0.171
